HT1080NT lethal = kills 2HG-producing HT-1080-NT fibrosarcoma cells | HT-1080-NT fibrosarcoma viability, CellTiter-Glo ATP luminescence, 48 h | Potency, µM (top dose mostly 46.1 µM), for inactives: at the top dose activity, negative = less viability, hits mostly cytotoxic | hit rate 1.6% among 360,000;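 note: NT is the 2HG producing partner of a matched IDH1 knockdown line; potency is the fitted concentration of half-maximal effect; 0% = DMSO-treated cells and -100% = media-only wells without cells; nearly all actives have a fitted effect of over 55% in size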
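750 cells/well, RPMI + 5% FBS; 2 h settle, compound pin-transfer, 48 h at 37 degrees C. CellTiter-Glo 10 min RT, luminescence. Normalized to DMSO and media-only wells.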
DT40 TDP1 no CPT = qHTS for Inhibitors of human tyrosyl-DNA phosphodiesterase 1 (TDP1): qHTS in cells in absence of CPT; DT40 Tdp1-/- hTDP1 cells, no CPT, ATP luminescence, 48 h; Potency, µM (titrated, usually from 46.2 µM), for inactives: top-dose activity change, negative = growth inhibition, most hits filed as inhibitors; hit rate 15% among 420,000; AID 686978, 2013; note: potency is the fitted concentration of half-maximal effect; nearly all actives have a fitted effect of over 55% in size
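Readout: luminescence from CellTiter-Glo after 30 min in the dark at RT. Cells: DT40 Tdp1-/- with stable hTDP1, 400/well. Exposure: compounds alone, ≥48 hr, 37 °C.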
DT40 TDP1 CPT = growth inhibition of DT40 Tdp1-/-;hTDP1 cells with camptothecin (screen for TDP1 inhibitors); Potency, µM (highest dose often 46.2 µM), for inactives: top-dose activity change, negative = growth inhibition, most hits filed as inhibitors; chicken DT40 Tdp1-/-;hTDP1 cells + 20 nM CPT, ATP luminescence, 48 h; AID 686979; hit rate 12% among 420,000; note: potency is the fitted concentration of half-maximal effect; nearly all actives have a fitted effect of over 55% in size
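Chicken DT40 Tdp1-/- cells complemented with human TDP1, 400 cells/well, exposed to compounds plus 20 nM camptothecin for at least 48 h at 37 C; viability read as ATP content by CellTiter-Glo luminescence.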
HT1080 IDH1KD tx = toxicity to HT-1080 IDH1 knockdown cells (counter line) | HT-1080 IDH1 knockdown viability, ATP luminescence, 48 h | Potency, µM (titrated, usually from 46.1 µM), inactives show at the highest dose activity, negative = toxicity, actives largely listed as cytotoxic | hit rate 2% among 360,000 | AID 686971;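 note: potency is the fitted concentration of half-maximal effect; 0% = DMSO wells and -100% = cell-free medium wells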
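CellTiter-Glo luminescence after 48 h compound exposure at 37 degrees C of IDH1-knockdown HT-1080 cells in 5% FBS RPMI. %Activity scaled between DMSO wells and cell-free media wells, with curves fitted and assigned curve classes.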
ALOX12 inh = inhibitors of human 12S-lipoxygenase ALOX12; purified 12hLO, xylenol orange hydroperoxide absorbance; hit rate 1.1% among 580,000; Potency, µM (titrated, usually from 108 µM), without a hit: at the top dose activity change, negative = inhibition, most hits filed as inhibitors; P18054; note: potency is the fitted concentration of half-maximal effect
Target sequence (P18054 whole entry, looked up): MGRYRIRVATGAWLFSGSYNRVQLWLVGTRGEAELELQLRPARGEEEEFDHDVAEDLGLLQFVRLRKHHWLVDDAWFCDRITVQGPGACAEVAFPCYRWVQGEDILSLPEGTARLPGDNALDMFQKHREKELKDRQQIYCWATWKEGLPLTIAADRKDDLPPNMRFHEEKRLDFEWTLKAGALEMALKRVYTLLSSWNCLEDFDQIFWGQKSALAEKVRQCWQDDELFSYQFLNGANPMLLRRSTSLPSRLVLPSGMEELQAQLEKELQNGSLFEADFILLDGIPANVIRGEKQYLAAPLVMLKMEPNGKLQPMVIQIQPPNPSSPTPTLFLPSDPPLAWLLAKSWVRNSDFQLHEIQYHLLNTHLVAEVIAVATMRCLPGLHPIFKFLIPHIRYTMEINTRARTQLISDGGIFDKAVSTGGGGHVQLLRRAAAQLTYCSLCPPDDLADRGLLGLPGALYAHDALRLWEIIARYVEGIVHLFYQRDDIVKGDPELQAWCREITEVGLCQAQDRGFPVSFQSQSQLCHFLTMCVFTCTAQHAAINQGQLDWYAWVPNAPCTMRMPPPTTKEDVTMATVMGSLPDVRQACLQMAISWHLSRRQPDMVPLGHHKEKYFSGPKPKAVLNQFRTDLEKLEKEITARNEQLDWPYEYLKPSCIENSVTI
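Hydroperoxide product was detected by ferrous iron/xylenol orange as the 573 to 405 nm absorbance ratio. Arachidonic acid at 40 uM (final) was turned over for 30 min at room temperature by 150 nM human 12hLO, pH 7.0 Hepes buffer, after 15 min compound preincubation.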
IL-1B inflam inh = blocks inflammasome-driven IL-1 beta release | AID 743279 | hit rate 4.7% among 360,000 | THP-1 LPS/ATP IL-1B secretion, AlphaLISA, 16 h; active compounds read low | activity change, % at 57.5 µM; in the data active = activity change below about -50%; inconclusive = mostly about -30% to -49%
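THP-1 cells pretreated 1 hr with compounds (up to 57.5 uM final), then stimulated with LPS (250 ng/mL final) plus ATP (1.25 mM final); secreted IL-1B measured by AlphaLISA after 16 hr, decreased signal indicating inhibition.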
An asterisk follows results filed as active; ? = inconclusive; nt = not tested or not shown; [ ] = remark or other dose. This excerpt belongs to a sample that is enriched for hits. Unless noted, calls come from the whole dose curve; as a rule, active = well fitted curve in the direction sought with a large enough effect; inconclusive = small, poorly fitted or top-dose-only effect, or another doubt; inactive = no such curve, though single readings can be large; an effect the other way counts as inactive or inconclusive. Unless noted, % is set by controls: 0 for no effect and ±100 for the full control effect.

SMILES	HT1080NT lethal	DT40 TDP1 no CPT	DT40 TDP1 CPT	HT1080 IDH1KD tx	ALOX12 inh	IL-1B inflam inh
COc1ccc(CCNC(=O)c2cnc3sc(N4CCCCC4)nn3c2=O)cc1OC	nt	?	23µM*	nt	-15%	nt
C[C@@H]1CN([C@H](C)CO)C(=O)c2cc(NC(=O)Nc3ccc(F)cc3)ccc2O[C@H]1CN(C)C(=O)Nc1ccc(C(F)(F)F)cc1	-19%	21µM*	16µM*	?	nt	-72*
COc1ccc(S(=O)(=O)N2CCN(C(=O)c3sccc3-c3ccccc3)CC2)cc1	2%	21µM*	15µM*	1%	1%	3
CCCCn1c(=N)n(CCOc2ccc(C)cc2)c2ccccc21	?	5.8µM*	4.6µM*	?	-19%	nt
C=CCC[C@@H](Cc1ccc(F)cc1)C(=O)OC[C@H](C)NC(=O)[C@@H](CC=C)CC(=O)N(CCO)Cc1ccccc1	-14%	21µM*	?	-17%	-5%	?
COc1cccc(Nc2ncc(-c3cccnc3)c3c2OCC3)c1	nt	nt	nt	nt	73%[176 µM]	nt
CC(=O)[C@@H]1[C@H]2[C@H](C(=O)[C@H]3OC[C@@H]2O3)[C@H]2C=Cc3ccccc3N21	nt	21µM*	?	nt	nt	nt
COCCNC(=O)C1(C)CCCN(Cc2ccccc2N(C)C)C1 (centres undefined)	21%	-4%	-14%	8%	-5%	12
CN(CC(=O)Nc1cccc(F)c1)C(=O)C1CC(=O)N(Cc2ccco2)C1 (centres undefined)	2%	-19%	-1%	9%	10%	16
Cc1oc(-c2ccc(Cl)cc2)nc1CN1CCCC(C(=O)N2CCOCC2)C1 (centres undefined)	-10%	?	?	0%	?	15
FC(F)(F)c1cccc(Sc2cc(C(F)(F)F)nc(-c3ccccn3)n2)c1	-1%	21µM*	18µM*	-10%	?	6
CC(C)(C)CC(=O)Nc1ccncc1	nt	nt	nt	nt	-29%	nt
CCCCCNC(=O)C(c1cccc2ccccc12)n1c(=O)c(-c2ccco2)nc2ccccc21 (centres undefined)	?	?	?	-17%	10µM*	1
CCNc1nc(NC(C)C)nc(SCCOC(=O)c2ccccc2)n1	-7%	?	15µM*	-8%	-20%	14
CC(C)(C=O)C1=CC(=O)c2ccccc2C1=O	-29%	0.41µM*	0.18µM*	13µM*	40µM*	-103*
c1csc(-c2nc(N3CCOCC3)c3ccccc3n2)c1	-20%	?	?	-21%	14%	-17
C=C1c2nc3ccccc3n2C=C(c2ccc(C)cc2)N1c1ccccc1	21µM*	13µM*	8.2µM*	18µM*	?	11
COC(=O)c1ccccc1NC(=O)c1cc2c(-c3ccc(OC)c(OC)c3)nn(C)c2s1	nt	-18%	-12%	nt	-13%	nt
NC(=O)c1csc(-c2ccncc2)n1	1%	-20%	-4%	-3%	0%	9
Cc1ccccc1-c1nn(-c2ccc(F)cc2F)cc1CNCCCN(C)C	?	7.3µM*	?	?	-6%	-62*
CC1(C)NC(=O)N(Cc2coc(-c3cccc(Cl)c3)n2)C1=O	nt	nt	nt	nt	-12%	nt
COc1cc(/C=C(/C#N)C(=O)Nc2cccc(C(F)(F)F)c2)cc(OC)c1OC	nt	nt	nt	nt	-28%	nt
CC(C)CSc1oc(-c2ccco2)nc1S(=O)(=O)c1ccccc1	5%	26µM*	?	8%	?	?
CCOC(=O)C(=CNc1cccnc1Oc1ccc(C)c2c1CCC2)C(=O)OCC	13%	21µM*	15µM*	8%	?	-15
COc1cccc(-c2sc3ccc(OC)cc3c2C#CC(C)(C)O)c1	-19%	18µM*	23µM*	-24%	-18%	-88*
SMILES	HT1080NT lethal	DT40 TDP1 no CPT	DT40 TDP1 CPT	HT1080 IDH1KD tx	ALOX12 inh	IL-1B inflam inh
CC1=C(C(=O)N(C(C)C)C(C)C)CC(CC(=O)NCCCN(C)C)C(=O)N1Cc1ccc(F)cc1 (centres undefined)	31%	4%	4%	2%	?	9
C#CCNC(=O)c1nccnc1N	nt	nt	nt	nt	-45%	nt
CC1=Nc2cc(C(=O)NCC3CCCO3)ccc2Sc2ccc(C)cc21 (centres undefined)	8%	0.92µM*	0.58µM*	?	0%	6
COc1cc(/C=N/N=C2/C(=O)Nc3ccccc32)cc(OC)c1O	-14%	?	-49%	?	-30%	?
CC(C)Cc1nnc(NC(=O)C2(c3cccc(F)c3)CCC2)s1	nt	nt	nt	nt	15%	nt
CCC1CCCCN1S(=O)(=O)c1ccc(C(=O)Nc2nnc(-c3ccccc3Cl)o2)cc1 (centres undefined)	?	6.5µM*	5.2µM*	8.2µM*	nt	36
COc1ccc(-c2ccc3ncc(Nc4ccc(C(N)=O)cc4)n3n2)cc1OC	nt	nt	nt	nt	20%[176 µM]	nt
COc1ccc(C(=O)c2[nH]c(N)c(C(=O)NCCc3c[nH]c4ccccc34)c2-c2ccc(Cl)cc2)cc1	?	?	18µM*	?	-29%	?
COc1ccc(NC(=S)NC(NC(=O)c2ccccc2Cl)C(Cl)(Cl)Cl)c([N+](=O)[O-])c1 (centres undefined)	?	?	?	2%[9.24 µM]	?	-87*
Cc1nc2ccccc2nc1SCC(=O)Nc1ccccc1OC(C)C	nt	nt	nt	nt	0%	nt
O=C(NCCN1CCC(n2c(=O)[nH]c3ccccc32)CC1)c1ccc(F)c(C(F)(F)F)c1	?	26µM*	?	?	?	?
COc1ccc(-n2c(-c3cccc(F)c3)nc3c(cnn3-c3ccc(C)cc3)c2=O)cc1	nt	26µM*	18µM*	nt	-12%	nt
O=C(c1ccccc1)c1cnc(Nc2ccccc2Cl)s1	-3%	-8%	-22%	-15%	nt	-58*
N#Cc1cc(Oc2cccc3cccnc23)c(-n2nnc3ccccc32)cc1C#N	5.6µM*	7.9µM*	7.1µM*	6.3µM*	?	-59*
O=C(Cc1ccccc1)Nc1ccccc1Sc1ccccc1	0%	1%	-6%	-20%	-2%	9
Cc1ccc(S(=O)(=O)c2nnn3c2nc(Nc2ccc(C(C)C)cc2)c2sccc23)cc1C	nt	4.6µM*	4.1µM*	nt	0%	nt
COc1cc(OC)cc(C(=O)NC2CCN(CCCOc3ccccc3)CC2)c1	-7%	-1%	-6%	-5%	0%	-52*
CCOc1ccc(NS(=O)(=O)c2cc(NC(=O)C3CC3)ccc2C)cc1Br	-3%	21µM*	?	-16%	-22%	-71*
COC(c1ccc(Cl)cc1)(c1ccc(Cl)cc1)C(Oc1nccc(C)n1)C(=O)O (centres undefined)	-2%	-11%	-15%	-20%	16%	51
